# Experimental data reported in the supplement of paper PMC11417369.
# In all, about 25,000 sequences were measured (“ln(normalized median fluorescence intensity)”: median about 7.1, highest 2% from about 10 on). The sample as a whole holds a higher share of the highest values than the screen did.
# Tested on: PfSIP2 AP2 domain 1 (GST-tagged)
# Test: gcPBM binding intensity (ln(normalized median fluorescence intensity)); higher = stronger DNA binding
# How it was run: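 An Agilent 4 × 180k array of primer-extended double-stranded 36-bp intergenic genomic probes, with negative controls, was incubated for 1 h with GST-tagged P. falciparum DNA-binding domains expressed in E. coli. Alexa488 anti-GST antibody detected bound protein, scanned at 488 nm. Binding intensity is the highest Masliner-normalised natural-log median intensity across replicate spots of either probe orientation.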
row,Sequence,gcPBM binding intensity (ln)
1,CACCAATTCATATGCACACACATCTGCATATTATAT [CACACA_site1773],7.43
2,CACCCACCCAGACACACACACACACCCCCACCCATA [CACACA_site367],7.6
3,TTTCATAACAAAAAAGTGCAAAATAGCACGAACATT [GTGCAC_site9703],8.82
4,TTTTATTTCTTTGCACCATTTTAAATACAAACAAAT [CACACA_negctrl_site1553],10.7
5,TTATTTAAAAAATTTTTAAATATACAAAAAAAAAAA [TGCATGCA_negctrl_site464],6.88
6,AATCCTTCATATGTAGTGCATATTAACAAAATAAAA [GTGCAC_site9500],8.78
7,ATGTAGAAGTAATGCACACATATGTATTTATATATA [CACACA_site5391],7.26
8,GGCATTTTATGAAGTAGTACCATAAATATTAAAGAT [XGTACX_site5287],7.32
9,TTTTTCCTATTTTTAGTGCACATATAAATAAATAAA [GTGCAC_site9821],10.7
10,TGTTTATTTTTTTTATGTACTTATTTTTTATTGCAT [XGTACX_site719],7.61
11,TTTTATTTATCTAATTGTACTCATTCTTTTTTGATG [XGTACX_site2876],6.88
12,ATGCGTTAATCTATATATATTATGTATAGATTTTCA [CACACA_negctrl_site1650],6.81
13,TGTGCACGCATATACACACACAAATACAATGATAAA [CACACA_site6656],10.6
14,TATGTACAGACATATACACACCTCTATAATCTATAT [CACACA_site6482],7.09
15,TCTTTCCTTATTAAAACACACAAATACATTATTTAA [CACACA_site2147],7.13
16,AAGATAAAATTATGCACACATACGAATAATTTTAAA [CACACA_site1705],7.24
17,TTTATTTTGTTTATGGTGCATTTTATGTAAATATAT,10.8
18,TATGTAATAAATAGTACACACACACCGATATATATA [CACACA_site8389],7.46
19,AAATGTTGAAATGATACACACATATATATATATATA [CACACA_site2517],9.59
20,TTTCTTTTTAAATAGGTGCATATTTTTATAAATATA,11

row,Sequence,gcPBM binding intensity (ln)
1,AATATTTATGGGTGCACACAAACATACAGATATATA [CACACA_site5810],12.1
2,ATTTCCCCAACGTGGGTGCATATATTTATGTGTGAA [GTGCAC_site9439],11.1
3,TATATATGCATTAAAGTGTTTTTTTTTTTTTTTTTT [CACACA_negctrl_site1353],7.72
4,TCATTAAAGGAAAAATGTACGTATAAATAAATATAT [XGTACX_site2587],7.07
5,ATATTTATAAATTGCACACAAATAATAACATTATAT [CACACA_site5322],7.13
6,ATTATGCACGGACACACACACACACCCCTAAAAAAT [CACACA_site5426],7.88
7,ATATGTAGAAGTAATGCACACATATGTATATATATA [CACACA_site8796],8.38
8,AAGTGTATATAAAAATGTACATATTTCGATTTAAAT [XGTACX_site4161],7.11
9,AATAAATAAATAAATAAATATATATATATATATATA [GTGCAC_negctrl_site224],9.48
10,AAAAATAAATATATATGTACACATATGTATACAATA [XGTACX_site4692],7.03
11,GTTCAATTATTTTTATGTACATATATTTTTTTCTTT [XGTACX_site2505],7.46
12,CCCCATATAATGAACACACACACTCCTCATAATTAA [CACACA_site628],7.15
13,GTACACCTATAATATACACACAACAAATATGCACAT [CACACA_site6603],8.84
14,TATAATGTATGTAGTGCACACCTCTATAATATATTA [CACACA_site8560],10.3
15,AAAAAAAAAAAAAAAAAAATATATTATATATATATA [XGTACX_negctrl_site467],9.19
16,ACAAAATTTACAAAATGTACAAAATATACAAAATAT [XGTACX_site6465],6.99
17,AATATAAAAATGCACACACACAAAAAAAAAAAAAAA [CACACA_site6546],7.37
18,AAAAAAAAATTATTCACACATATATATATATATATA [CACACA_site5579],9.38
19,TACACAAATATATATATATATATATATATATATATA [XGTACX_negctrl_site305],9.89
20,ATATATATAGAAATATGTACGAAAAAAATATCACAT [XGTACX_site746],7.63

row,Sequence,gcPBM binding intensity (ln)
1,CTTTGTAGTATATTAACACACAACTGTTTATAATAT [CACACA_site6038],7.05
2,TGGCTTATTCAGAAATGTACACATATAAATATATAT [XGTACX_site3765],7.11
3,ATGTATGCAAAAATGGTGCATATTAAATGTATAACA [GTGCAC_site9722],11.1
4,ATTATTTGTAATATAACACACACAAAAAAAGACTCG [CACACA_site8487],7.1
5,TACGTTATATACAACTGTACTTGGATAATTATTAAC [XGTACX_site5614],7.13
6,TTTTTTTCAATATTTGCACACGATTAAAATATTTAA [CACACA_site5266],7.28
7,ATATATAATTAATTTTGTACACATAAAAAAAAAAAT [XGTACX_site6647],7.25
8,ATTATTTTGTTTATTACATGCAGGTGTATATTACAG [TGCATGCA_site723],7.2
9,ATTTATTTATTTAGCTGTACATTTATACAGAACGAT [XGTACX_site3336],7
10,ACTAATAACAAAAGCTTGCACTTTTTTTTTCCTAAT,7.82
11,AGGATAACATACAAAAGTACATAAAACTAAAAAAAC [XGTACX_site26],7.32
12,TTAATAATTAATTATAGTACACATTTATATTAATAA [XGTACX_site190],7.03
13,TTATAATATGGATACACACACATATATAAATATATA [CACACA_site5314],6.98
14,TGATAAGTATACTAAAGTACATGAAAAATAACTTCC [XGTACX_site6908],6.87
15,TCATTTTAAATATGTGTGCACGTTATAATTTACACA,9.54
16,TATCTTCATATATGGTGTACAGATTTTTTTTTTTTT [XGTACX_site5545],7.26
17,ATCATATGTATGGTGGTGCATTATGCATGAATTTTA [GTGCAC_site9798],10.2
18,TATATATATATAATATGTACATATAATCAACATTTT [XGTACX_site3915],8.68
